In PubChem BioAssay AID1851 (National Center for Advancing Translational Sciences (NCATS), 2009):
The whole screen tested about 16,000 compounds, of which about 5,100 (32%) were called active. Another 25% or so got no clear call; they are omitted. This is one part of the list. Unmarked numbers belong to inactive results. Calls come from the whole dose curve; as a rule, active = well fitted curve in the direction sought with a large enough effect; inconclusive = small, poorly fitted or top-dose-only effect, or effect the other way; inactive = no such curve, though single readings can be large or run the other way.

Target: Cytochrome P450 3A4 (Homo sapiens) (UniProt P08684)
Sequence (P08684 whole entry, looked up): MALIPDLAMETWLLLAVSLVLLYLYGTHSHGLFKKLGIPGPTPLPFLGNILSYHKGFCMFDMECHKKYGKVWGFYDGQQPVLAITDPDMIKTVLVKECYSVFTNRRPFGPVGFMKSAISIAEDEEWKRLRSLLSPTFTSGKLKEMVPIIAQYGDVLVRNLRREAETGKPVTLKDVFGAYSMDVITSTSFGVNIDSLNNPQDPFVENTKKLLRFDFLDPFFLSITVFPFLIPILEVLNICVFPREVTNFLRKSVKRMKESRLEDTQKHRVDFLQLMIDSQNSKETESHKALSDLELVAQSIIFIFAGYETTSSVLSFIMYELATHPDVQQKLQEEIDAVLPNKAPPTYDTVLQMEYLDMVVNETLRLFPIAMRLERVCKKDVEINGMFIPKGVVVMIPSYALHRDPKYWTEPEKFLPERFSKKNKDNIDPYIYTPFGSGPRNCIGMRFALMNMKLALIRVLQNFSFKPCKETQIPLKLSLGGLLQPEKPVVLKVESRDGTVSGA
Assay: Cytochrome panel assay with activity outcomes
Conditions: recombinant CYP, pro-luciferin dealkylation, luminescence, p450-cyp3a4; series mostly up to 57.1 µM; activity, negative = inhibition: at the top concentration
% is set by controls: 0 for no effect and ±100 for the full control effect.

**Q.** How did the “activity, negative = inhibition” value turn out when `CSc1nnc(-c2ccc(Cl)cc2Cl)o1` was run?
**A.** 6.64%

**Q.** Which activity, negative = inhibition does the source give for `Cc1cccc(NC(=S)NNC(=O)c2csc3c2CCCC3)c1` here?
**A.** -15.2% [at 2.29 µM]

**Q.** `CN(C)c1cc2c(Nc3ccc4c(cnn4Cc4ccccc4)c3)ncnc2cn1` was tested. Which AC50 did it give?
**A.** 5.01 µM (active)

**Q.** `CC(NC(=O)CSc1nc(=O)cc(N)n1CCc1ccccc1)c1ccccc1` (centres undefined) was tested. Which AC50 did it give?
**A.** 0.178 µM (active)

**Q.** `Cc1ccccc1/C=C1\OC(=O)c2ccccc21` was tested. Which “activity, negative = inhibition” value did it give?
**A.** -28.4%

**Q.** For `O=C(CNS(=O)(=O)c1ccc(Br)s1)N1CCC(N2CCCCC2)CC1`, which “activity, negative = inhibition” value is on record?
**A.** -12.4%

**Q.** How did the AC50 turn out when `Cc1cccc(C)c1NC(=S)NC(=O)CCc1ccccc1` was run?
**A.** 12.6 µM (active)

**Q.** How did the “activity, negative = inhibition” value turn out when `CCOC(=O)Nc1ccc(S(=O)(=O)NCc2ccccc2)cc1` was run?
**A.** -5.85%

**Q.** Which “activity, negative = inhibition” value does the source give for `COc1cccc(OC)c1OCCCCN1CCCC1` here?
**A.** -8.41%

**Q.** Which AC50 does the source give for `Cc1ccc(/C=C/C2=Cc3c(sc(NC(=O)CSc4n[nH]c(N)n4)c3C#N)C(C)(C)C2)o1` here?
**A.** 14.1 µM (active)

**Q.** How did the “activity, negative = inhibition” value turn out when `CN(C)C(=O)CCc1nc(-c2ccc(C(C)(C)C)cc2)no1` was run?
**A.** -18.2%

**Q.** `Nc1[nH]n2c(=O)cc(-c3ccccc3)nc2c1N=Nc1ccccc1` was tested. Which activity, negative = inhibition did it give?
**A.** -10.8% [at 2.29 µM]

**Q.** `O=C(O)[C@H]([C@H]1NCCS1)N1Cc2ccccc2C1` was tested. Which activity, negative = inhibition did it give?
**A.** -4.44% [at 11.4 µM]

**Q.** With `O[C@@H](COc1cccc2ccccc12)CN1CCOCC1` as the compound, how does the “activity, negative = inhibition” value read?
**A.** -6.73% [at 11.4 µM]

**Q.** `CCOC(=O)N/N=C1/C[C@@H](O)[C@@H](O)[C@@H]2[C@@H]3C(=O)N(Cc4ccccc4)C(=O)[C@H]3CC[C@@H]12` was tested. Which activity, negative = inhibition did it give?
**A.** -18.3% [at 11.4 µM]

**Q.** For `CCC(C)NC(=O)C1c2cc(OC)c(OC)cc2C(=O)N(C)C1c1cccs1` (centres undefined), which AC50 is on record?
**A.** 5.62 µM (active)

**Q.** How did the AC50 turn out when `Cc1ccc(C)c(CN2C(=O)C3CCCN3c3ccc(C#N)cc32)c1` (centres undefined) was run?
**A.** 5.01 µM (active)

**Q.** For `CC(C)NC[C@@H](O)COc1ccccc1-n1cccc1`, which “activity, negative = inhibition” value is on record?
**A.** -14.7%

**Q.** Which “activity, negative = inhibition” value does the source give for `CC1CCN(CCOc2cc(Cl)ccc2Cl)CC1` here?
**A.** 2.39%

**Q.** `COc1ccc(CNc2ncnc3ccc(-c4ccc(C(=O)N(C)C)cc4)cc23)c(OC)c1` was tested. Which AC50 did it give?
**A.** 2.51 µM (active)

**Q.** How did the “activity, negative = inhibition” value turn out when `CCOC(=O)c1cc(-c2ccccc2)sc1NC(=O)C(C)(C)C` was run?
**A.** 2.53%

**Q.** With `Cc1ccccc1-c1nc(CS(=O)CC(=O)NCCCN(C)c2ccccc2)c(C)o1` (centres undefined) as the compound, how does the AC50 read?
**A.** 3.98 µM (active)

**Q.** Which AC50 does the source give for `O=C1[C@H]2[C@H]3[C@H](O)[C@H](O)C/C(=N/OC[C@@H](O)COCc4ccco4)[C@@H]3CC[C@@H]2C(=O)N1Cc1ccc2c(c1)OCO2` here?
**A.** 3.16 µM (active)

**Q.** How did the “activity, negative = inhibition” value turn out when `OC[C@H]1NC[C@@H](O)[C@@H](O)[C@H]1O` was run?
**A.** -12.1%

**Q.** For `COc1ccc(C2CC(=O)CC(=O)C2n2cncn2)cc1` (centres undefined), which AC50 is on record?
**A.** 2.24 µM (active)

**Q.** For `COc1ccc(-n2c(=O)c(-c3cccc(Cl)c3)nc3cncnc32)cc1`, which AC50 is on record?
**A.** 12.6 µM (active)

**Q.** With `Cn1c(=O)n(C)c2cc(/C=N/n3cnnc3)ccc21` as the compound, how does the activity, negative = inhibition read?
**A.** 2.58% [at 2.29 µM]

**Q.** With `O=C(O)c1ccc2c3c1cccc3c(=O)n1c3ccccc3nc21` as the compound, how does the “activity, negative = inhibition” value read?
**A.** -14.5%

**Q.** Which AC50 does the source give for `CCOc1ccccc1C1C(C(N)=O)=C(C)Nc2nc(-c3ccc(OC)cc3)nn21` (centres undefined) here?
**A.** 12.6 µM (active)

**Q.** For `FC(F)(F)c1ccccc1-c1ccc2ncnc(NC3CCNCC3)c2c1`, which “activity, negative = inhibition” value is on record?
**A.** -26.8%

**Q.** How did the activity, negative = inhibition turn out when `Clc1ccc(Cl)c(SCCCN2CCNCC2)c1` was run?
**A.** -17% [at 11.4 µM]

**Q.** How did the “activity, negative = inhibition” value turn out when `CCOc1ccc(NC(=O)C(=O)NCC2CCCN2CC)cc1` (centres undefined) was run?
**A.** -4.42%

**Q.** `COc1cc(OC)c(C#N)c(S(=O)(=O)Cc2ccccc2)c1` was tested. Which AC50 did it give?
**A.** 25.1 µM (active)

**Q.** With `c1ccc(C[n+]2cccc(-c3cc4ccccc4[nH]3)c2)cc1` as the compound, how does the activity, negative = inhibition read?
**A.** -7.36% [at 11.4 µM]

**Q.** `N#Cc1ccccc1-c1ccc2ncnc(NC3CC3)c2c1` was tested. Which AC50 did it give?
**A.** 2 µM (active)

**Q.** `NC(=S)c1ccc[n+]([C@@H]2O[C@@H](COP(=O)([O-])OP(=O)(O)OC[C@@H]3O[C@@H](n4cnc5c(N)ncnc54)[C@@H](OP(=O)(O)O)[C@H]3O)[C@@H](O)[C@H]2O)c1` was tested. Which AC50 did it give?
**A.** 12.6 µM (active)

**Q.** For `CNc1cnn(-c2ccccc2)c(=O)c1Cl`, which “activity, negative = inhibition” value is on record?
**A.** 6.78%

**Q.** For `CCN(CC)C(=O)Cn1cnc([N+](=O)[O-])n1`, which “activity, negative = inhibition” value is on record?
**A.** -15.3%

**Q.** Which activity, negative = inhibition does the source give for `CCN(CC(=O)O)CC(=O)O` here?
**A.** 0.0109% [at 11.4 µM]

**Q.** `O=C(OCn1nnc2ccccc2c1=O)c1cccnc1` was tested. Which AC50 did it give?
**A.** 8.91 µM (active)

**Q.** For `CN(C)c1ccc(-c2ccc3ncnc(N(C)C)c3c2)cc1`, which AC50 is on record?
**A.** 6.31 µM (active)

**Q.** How did the “activity, negative = inhibition” value turn out when `CC(C)=CCc1c2c(c3occ(-c4ccc(O)c(O)c4)c(=O)c3c1O)C=CC(C)(C)O2` was run?
**A.** 0.0575% [at 11.4 µM]

**Q.** How did the “activity, negative = inhibition” value turn out when `CCOc1ccc(-n2c(C)nc3cc(C(=O)NCc4ccco4)ccc32)cc1` was run?
**A.** -16.2%

**Q.** `CSc1ccc(S(=O)(=O)Nc2ccc3c4c(cccc24)CC3)cc1` was tested. Which AC50 did it give?
**A.** 5.01 µM (active)

**Q.** `CS(=O)(=O)N1CCC2(CC1)CN(c1ccncc1)C2` was tested. Which AC50 did it give?
**A.** inactive

**Q.** For `CCCC/C=C/C(NC(=O)Oc1cccc(C(F)(F)F)c1)c1ccccc1` (centres undefined), which AC50 is on record?
**A.** 15.8 µM (active)

**Q.** With `COCCNC(=O)[C@H](C)[C@@H]1C[C@@]1(C)[C@@H](NC(=O)OCc1ccccc1)c1ccccc1` as the compound, how does the AC50 read?
**A.** 7.94 µM (active)

**Q.** Which “activity, negative = inhibition” value does the source give for `O=C(c1ccccc1)[C@@H]1O[C@H]1c1ccc(-c2ccccc2)cc1` here?
**A.** -23.2%

**Q.** With `CN(C)CCCN1CCC2(CCC(C(C)(C)C)CC2)CC1` as the compound, how does the activity, negative = inhibition read?
**A.** 1.95% [at 11.4 µM]
